# Bioassay records: PubChem, National Center for Advancing Translational Sciences (NCATS)
# AMA1-RON2 inh = AMA1-RON2 (P. falciparum) interaction inhibition | 360,000 compounds, 0.2% hits | AlphaScreen AMA1-biotinylated RON2 peptide binding | AID 720542 | Potency, µM (highest dose often 58.2 µM), most hits filed as inhibitors; also: nearly all actives have a fitted effect of over 45% in size
#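 AMA1 (3D7) with his tag at 25 nM final met compounds first, then biotinylated RON2 peptide at 25 nM; detection used donor plus acceptor beads, 10 µg/mL apiece, read by AlphaScreen after 30 min at room temperature.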
# SARS PLP yeast = SARS-CoV PLP inhibition in yeast; S. cerevisiae expressing SARS-CoV PLpro, growth rescue; Potency, µM (series often up to 32.9 µM), most hits filed as activators; 330,000 compounds, 0.19% hits; AID 485353; calls by dose curve; also: nearly all actives have a fitted effect of over 55% in size
# Pf growth 96h = inhibits malaria parasite growth, 96 h. P. falciparum luciferase reporter growth, 96 h. Potency, µM (titrated, usually from 28.7 µM), actives largely listed as inhibitors. 320,000 compounds, 6.9% hits
#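 Luminescence readout: decreased luciferase signal marks inhibited growth of reporter-expressing P. falciparum in infected red cells (2% hematocrit, 0.05% parasitemia final), exposed to compound two generations (96 h, 37 C, 5% CO2).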
# Pf growth 48h = inhibits P. falciparum growth in the first generation, 48 h | P. falciparum luciferase growth in erythrocytes, 48 h | 310,000 compounds, 5.9% hits | Potency, µM (series often up to 28.7 µM), most hits filed as inhibitors | AID 504832
#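 A one-generation exposure of luciferase-tagged malaria parasites in RPMI 1640/Albumax erythrocyte culture, 37 C and 5% CO2. Inhibition is inferred from decreased luminescence after adding detection reagent.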
# Hits are given with their value; . = inactive; ? = inconclusive; / = no result shown; [ ] = remark or other dose. Only some compounds are listed: those with a hit (about 9.4% of all), similar ones and a draw of the others. Unless noted, calls follow the shape of the dose curve; as a rule, active = well fitted curve in the direction sought with a large enough effect; inconclusive = small, poorly fitted or top-dose-only effect, or another doubt; inactive = no such curve, though single readings can be large; an effect the other way counts as inactive or inconclusive.
SMILES,AMA1-RON2 inh,SARS PLP yeast,Pf growth 96h,Pf growth 48h
NS(=O)(=O)c1ccc(NC(=O)CSc2ccccn2)cc1,.,.,.,.
CC(=O)OCCCN(C)CC/C=C1/c2ccccc2CSc2ccccc21,.,/,/,/
COc1cccc(-c2nc(-c3ccc(NC(=O)c4cccnc4)cc3)no2)c1,.,.,12µM,?
CCC(C)(C)NC(=O)CN(C(=O)CCC(=O)Nc1nccs1)c1cccc(C)c1C,.,.,.,13.1µM
COc1ccc(C[C@H](N)C(=O)N[C@H]2[C@@H](O)[C@H](n3cnc4c(N(C)C)ncnc43)O[C@@H]2CO)cc1,.,/,0.17µM,0.1µM
CC(C)c1nccn1CCC(=O)O,.,.,.,/
COc1ccc(F)cc1C(=O)C1CCCN(C(=O)CSc2ccccn2)C1 (stereo not drawn),.,.,.,?
COc1cc(C2C(C#N)=C(N)N(Nc3ccccc3)C3=C2C(=O)CC(C)(C)C3)ccc1OCc1ccccc1 (stereo not drawn),.,.,2.94µM,4.15µM
Cc1ccc(NC(=O)/C=C/c2ccc([N+](=O)[O-])s2)c(C)c1,.,.,3.29µM,10.4µM
O=C(Oc1ccccc1)c1ccc(NC(=O)c2ccco2)cc1,.,.,.,?
O=C(CSc1nnc2c(n1)[nH]c1ccccc12)N1CCCCC1,.,.,?,?
CCOc1ccc(CN2CCN(Cc3cnc(-c4ccccc4)s3)CC2CCO)cc1 (stereo not drawn),.,.,?,?
COCCOC(=O)c1[nH]c2c(c1C)C(=O)CC(c1ccc(F)cc1)C2 (stereo not drawn),.,.,?,/
CC(CC1CC(C)(C)OC1=O)C(=O)Nc1ccc([N+](=O)[O-])cc1 (stereo not drawn),.,.,1.7µM,?
Cc1cccc(NC(=O)CCN2CCOCC2)c1,.,.,/,.
CCOC(=O)c1cccc(NC(=O)c2ccc(NC(=O)c3ccco3)cc2)c1,.,.,.,?
COc1ccc(CCNC(=O)CCNC(=O)c2ccccc2Cl)cc1,.,.,.,.
COc1ccc(NS(=O)(=O)c2cc(Br)cc3c2N(C(C)=O)CC3)cc1,.,.,.,.
CC(=O)Nc1ccc(Nc2cc(C)nc3c(-c4ccccc4)c(C)nn23)cc1,.,.,3.7µM,?
CCC(=O)NC(Cc1ccccc1)c1ccc2c(c1)OCCCO2 (stereo not drawn),.,.,?,.
CCCCCCCCNC(=O)/C(C#N)=C/c1ccccc1[N+](=O)[O-],?,.,?,13µM
CCOC(=O)[C@H]1[C@H]2COc3ccc(OC)cc3[C@@H]2N2C(=O)c3ccc(C)cc3NC(=O)[C@@]12C,.,.,?,?
CC(=O)C1=C(C)Nc2ncnn2C1c1ccccc1Cl (stereo not drawn),.,.,0.52µM,.
COc1ccc(NC(=O)c2cc3c(CO)cnc(C)c3oc2=Nc2cc(OC)cc(OC)c2)cc1,.,.,.,.
O=C(NC1CCCC(C(F)(F)F)C1)c1ccc([N+](=O)[O-])o1 (stereo not drawn),.,/,/,/
SMILES,AMA1-RON2 inh,SARS PLP yeast,Pf growth 96h,Pf growth 48h
COc1ccc2[nH]c(C(=O)O)c(NS(=O)(=O)c3ccc(C)c(C)c3)c2c1,.,.,.,.
CCCNC(=O)Cc1ncn[nH]1,.,.,/,.
COc1ccc2cc(C3CC(c4ccco4)=NN3S(C)(=O)=O)c(Cl)nc2c1 (stereo not drawn),.,.,?,.
COc1cccc(-n2cc(C(=O)NC(C)C)c3ccccc3c2=O)c1,.,.,1.3µM,.
Cc1cc([N+](=O)[O-])ccc1NC(=O)CSc1nncn1-c1cccnc1,.,.,.,.
Nc1nc(=S)c2ncn([C@@H]3O[C@H](CO)[C@@H](O)[C@H]3O)c2[nH]1,.,/,?,10µM
CCOc1cc(OCC)c(C(=O)CCC(=O)O)cc1OCC,/,/,2.4µM,?
CCOC(=O)C1=C(C)NC(=O)NC1C (stereo not drawn),.,.,.,.
COc1ccc(Cl)cc1NC(=S)NCCSc1ccc(C)cc1,.,.,11.7µM,.
COc1ccc(C(=O)COC(=O)C(C(C)C)N2C(=O)C3C4C=CC(C4)C3C2=O)cc1 (stereo not drawn),.,.,/,.
O=C(O)C1Nc2c(Cl)cc(Cl)cc2C2C=CCC12 (stereo not drawn),14µM,.,?,.
CCOC(=O)c1cnn(C(=O)c2ccccc2)c1N,.,.,.,.
CCn1c2ccccc2c2nnc(SCCCn3c(=O)[nH]c4ccccc43)nc21,.,.,2.3µM,7.4µM
CN1C(=O)c2cccc(N(C)C)c2C1=O,?,.,.,.
CCCN1C(=O)/C(=N\OCC(=O)Nc2ccc(C(C)C)cc2)c2ccccc21,.,.,.,.
OCc1nc2ccccc2n1CCOc1ccccc1,.,/,/,/
COc1cc(CN2CCC(C(=O)NC(c3ccc(F)cc3)c3ccc4ccccc4n3)CC2)cc(OC)c1 (stereo not drawn),.,/,/,/
CN1CCN(S(=O)(=O)c2cccc(C(=O)Nc3sccc3C(N)=O)c2)CC1,.,.[6.58 µM],?,13µM
CCOc1ccc(Nc2nc(N)nc(CSC(=S)N3CCN(c4ccccc4)CC3)n2)cc1,.,.,13µM,12µM
C=CCOc1ccc(C2C(C#N)=C(N)N(Nc3ccccc3)C3=C2C(=O)CCC3)cc1OC (stereo not drawn),.,.,4.65µM,8.28µM
CCOC(=O)C(C)CC(C)C(=O)N1CCOCCN(C(=O)C(C)CC(C)C(=O)OCC)CCOCC1 (stereo not drawn),.,.,.,8.3µM
Cc1nc(SCC(=O)c2ccccc2)c(C#N)c(-c2ccco2)c1C(=O)NCc1ccco1,.,?,?,9.28µM
CC(=O)C1=C(C)NC(=O)NC1c1ccccc1OCC(=O)NCCc1ccccc1 (stereo not drawn),.,.,.,/
Cc1ccc2c(c1)c1c(n2CC(O)CNC2CCCC2)CCCC1 (stereo not drawn),?,.,?,.
Cc1ccc2c(c1)N(C)/C(=C/c1cccc[n+]1C)S2,.,.,0.465µM,.[0.00184 µM]
SMILES,AMA1-RON2 inh,SARS PLP yeast,Pf growth 96h,Pf growth 48h
O=C(c1ccc(OC2CCN(Cc3ccccc3C(F)(F)F)CC2)cc1)N1CCCCC1,.,.,3.29µM,?
Cc1c(C(=O)NCc2ccccn2)oc2ccc(S(=O)(=O)N3CCC4(CC3)OCCO4)cc12,.,.,?,13.1µM
S=C1NNC2(NN1)C1CC3CC(C1)CC2C3,.,.,.,.
Cc1ccc(C(=O)Nc2cccc(S(=O)(=O)N3CCCCC3)c2)cc1[N+](=O)[O-],.,.,8.3µM,4.7µM
CCC(=Nc1ccccc1OC)C1=C(O)CC(c2ccccc2)CC1=O (stereo not drawn),.,.,0.41µM,.
CCOC(=O)c1ccc(-c2ccc3[nH]c4ccccc4c(=O)c3c2)cc1F,.,.,5.2µM,?
COCCNC(=O)CCc1nnc(Cc2ccc(-c3ccccc3)cc2)o1,.,.,12µM,.
